# Results published in PubChem BioAssay AID567 (The Scripps Research Institute Molecular Screening Center, 2006).
# About 370 (0.57%) of roughly 65,000 compounds were called active. This is one part of a sample in which actives are shown more often than they occur.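 How the source made its calls: active means activation above the screen-wide mean activation plus 3 SD (cut at about 19% in these data); inactive means the rest.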
# Target: 5-hydroxytryptamine receptor 1A (Homo sapiens) (UniProt P08908)
# Sequence (P08908 whole entry, looked up): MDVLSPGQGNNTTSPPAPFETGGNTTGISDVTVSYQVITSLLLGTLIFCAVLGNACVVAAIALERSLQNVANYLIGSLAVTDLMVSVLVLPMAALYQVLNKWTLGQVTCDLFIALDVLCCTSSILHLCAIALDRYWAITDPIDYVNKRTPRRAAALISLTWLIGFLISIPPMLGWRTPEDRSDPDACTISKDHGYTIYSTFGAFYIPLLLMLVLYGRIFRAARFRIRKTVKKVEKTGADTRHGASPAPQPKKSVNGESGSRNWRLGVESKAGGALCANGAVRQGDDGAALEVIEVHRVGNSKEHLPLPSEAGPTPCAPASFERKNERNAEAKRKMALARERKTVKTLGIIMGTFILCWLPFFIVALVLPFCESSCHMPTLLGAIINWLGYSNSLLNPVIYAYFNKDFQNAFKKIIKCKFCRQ
# Experiment: human 5-HT1a receptor agonists, primary screen, cell-based, CHO, Ga15 NFAT-bla reporter (AID 567);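 further: 0% = DMSO wells and 100% = 5-CT at EC100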
# Settings: CHO 5-HT1a Ga15 NFAT-bla reporter, FRET ratio; at 10 µM; hits give high values; 0% basal, 100% maximal reference agonist
row,SMILES,activation
1,CCc1c(C)nc(N2CCN(Cc3ccccc3)CC2)[nH]c1=O,-1.04% (inactive)
2,O=c1c(-c2ccc3c(c2)OCCO3)c(C(F)(F)F)oc2cc(O)cc(O)c12,2.15% (inactive)
3,COc1ccc(C2C3=C(CC(C)(C)CC3=O)Oc3ncn4nc(-c5cccnc5)nc4c32)cc1OC (stereo unspecified),-3.54% (inactive)
4,CCOC(=O)C(C)Oc1cccc2c(=O)n(CC(=O)N3CCc4ccccc43)ccc12 (stereo unspecified),-0.82% (inactive)
5,CCC(=O)c1ccc(OCC(O)CN2CCN(c3cccc(C(F)(F)F)c3)CC2)cc1 (stereo unspecified),36.5% (active)
6,Cn1nc(-c2ccc(Cl)cc2)c2cc(C(=O)NCc3ccco3)sc21,-2.11% (inactive)
7,CCOc1ccccc1C1C(C(=O)OC)=CN(C)C=C1C(=O)OC,20.1% (active)
8,CCOC(=O)C1(Cc2ccc(O)cc2)NC(c2ccccc2F)C2C(=O)N(C)C(=O)C21 (stereo unspecified),-1.57% (inactive)
9,CSc1ccc(-c2c(C#N)c(N)nc3c2c(C)nn3-c2ccccc2)cc1,1.16% (inactive)
10,COc1cccc(OCC(O)CN2CCN(CCO)CC2)c1 (stereo unspecified),1% (inactive)
11,O=C1CCC(Cc2ccccc2)N1 (stereo unspecified),-0.21% (inactive)
12,O=C(C1=C(O)C(=O)N(c2ncccn2)C1c1cccs1)c1ccco1 (stereo unspecified),-1.27% (inactive)
13,Cc1ccc(C(=O)CS(C)(=O)=O)cc1,-5.39% (inactive)
14,O=C1c2ccccc2-c2ncnc3c(N4CCOCC4)cc(N4CCOCC4)c1c23,0.99% (inactive)
15,Cc1c(NC(=O)C(C)OC(=O)c2cc3c4ccccc4n(C)c3s2)c(=O)n(-c2ccccc2)n1C (stereo unspecified),1.13% (inactive)
16,O=C(CSc1ncccn1)NCCc1ccccc1,0.69% (inactive)
17,COc1ccc(NC(=O)CN(C)S(=O)(=O)c2ccccc2)cc1OC,-0.21% (inactive)
18,Cn1c(=O)c(=O)n(C)c2cc(S(=O)(=O)NCCc3ccccc3)ccc21,-2.1% (inactive)
19,COc1cccc(Oc2ccc(N)cc2)c1,-1.26% (inactive)
20,Cn1c(=O)c2c(ncn2CC(=O)N2CCN(c3ccccc3)CC2)n(C)c1=O,-0.49% (inactive)
21,CN(C)/C=C1/Nc2ccccc2C1=O,-1.11% (inactive)

row,SMILES,activation
1,CCC(=O)Nc1ccccc1C(=O)N1CCN(Cc2ccccc2)CC1,-6.46% (inactive)
2,CC(=O)Nc1ccc(S(=O)(=O)Nc2nc3n(n2)C(c2ccccc2)CC(=O)N3)cc1 (stereo unspecified),-0.5% (inactive)
3,O=C(COc1ccc(S(=O)(=O)NCCc2ccccc2)cc1)N1CCCC1,-3.17% (inactive)
4,COc1ccc(C(=O)Nc2ccc(S(=O)(=O)Nc3onc(C)c3C)cc2)cc1OC,-4.48% (inactive)
5,CCN1CCN(Cc2nc3c(c(=O)n(C)c(=O)n3C)n2CC(=O)c2ccccc2)CC1,-1.47% (inactive)
6,Cc1nonc1OCCn1nnnc1N,0.59% (inactive)
7,c1ccc(Nc2n[nH]nc2-c2ccccc2)cc1,0.42% (inactive)
8,CN(C)c1cc[n+](Cc2ccccc2)cc1,0.31% (inactive)
9,Cc1cnc(NC(=O)CSc2nnc(-c3ccc(Cl)cc3Cl)n2N)s1,-1.25% (inactive)
10,Cc1ccc2c(c1)NCC(C(=O)NC1CCC(C)CC1)O2 (stereo unspecified),-2.41% (inactive)
11,CC(=O)c1cccc(S(=O)(=O)N2CCC(n3nnc4cc(F)ccc43)CC2)c1,1.45% (inactive)
12,CN(c1nc2ccccc2n2c(-c3ccco3)nnc12)S(=O)(=O)c1ccccc1,0.58% (inactive)
13,CNC(=O)c1nnn(-c2ccccc2)c1C(=O)NC,-1.73% (inactive)
14,c1cc(-c2nn[nH]n2)ccc1CN1CCCCC1,-2.19% (inactive)
15,COc1ccc(S(=O)(=O)N2CCC(C(=O)N3CCOCC3)CC2)cc1OC,-2.94% (inactive)
16,N#Cc1cccc(CSc2nnc(CCCO)n2-c2ccccc2)c1,77% (active)
17,CCOC(=O)c1cc2cc(-c3c(C(=O)OCC)oc4cc(O)cc(O)c4c3=O)ccc2o1,20.4% (active)
18,Cc1cccc(N2CCN(C(c3ccccc3)c3nnnn3CC3CCCO3)CC2)c1C (stereo unspecified),-0.4% (inactive)
19,CCn1nnc(NC(=O)c2c(OC)cccc2OC)n1,0.51% (inactive)
20,C=CCn1c(N)c(C(=O)OCC(C)C)c2nc3ccccc3nc21,0.61% (inactive)
21,O=C(Nc1ccccc1N1CCN(C(=O)c2ccccc2)CC1)c1ccc2c(c1)OCO2,60% (active)

row,SMILES,activation
1,CCC(C(=O)N1CCOCC1)n1c(C(=O)OC)cc2occc21 (stereo unspecified),-0.28% (inactive)
2,CCOC(=O)c1c(C)[nH]c(C(=O)NCc2ccccc2OC)c1C,-0.94% (inactive)
3,CCOC(=O)C1CCN(C(c2cc3cc(C)cc(C)c3[nH]c2=O)c2nnnn2C2CCCCC2)CC1 (stereo unspecified),-0.97% (inactive)
4,CCCOC(=O)c1cc2ccccc2oc1=O,-1.25% (inactive)
5,Cc1ccc2nc(NC3=NCN(CCc4ccccc4)CN3)nc(C)c2c1,-1.7% (inactive)
6,COc1ccc(C)cc1NC(=O)CSc1nc(SC)ns1,-0.56% (inactive)
7,Cc1csc(NC(=O)NC2(C(F)(F)F)Oc3ccccc3O2)n1,1.56% (inactive)
8,COc1ccccc1N1CC(O)=C(c2nc3ccccc3s2)C1=N,-3.98% (inactive)
9,O=C(CCCC(=O)N(CC(=O)NC1CCCC1)Cc1ccccc1Cl)Nc1ccccn1,0.54% (inactive)
10,CCCC(=O)Nc1ccccc1N1CCN(C(=O)c2ccccc2)CC1,0.59% (inactive)
11,CCOCCCN1C(=O)CN(C2CCCCC2)C(=O)C1c1ccc(OCC)c(OC)c1 (stereo unspecified),0.91% (inactive)
12,O=C(CCn1c(=O)[nH]c2ccccc2c1=O)NCCCN1CCN(c2cccc(Cl)c2)CC1,21.7% (active)
13,Cn1cc(S(=O)(=O)N2CCC(Cc3ccccc3)CC2)c(=O)n(C)c1=O,-1.31% (inactive)
14,O=C(CSc1ncccn1)NC(=O)NCc1ccccc1,-2.73% (inactive)
15,O=C(Nc1ccc(Cl)cn1)Nc1cccs1,-4.12% (inactive)
16,O=C(CCCn1c(=O)[nH]c2cc(Cl)ccc2c1=O)NCCN1CCN(c2ccccc2)CC1,-0.6% (inactive)
17,c1cnc(NC2C3CC4CC(C3)CC2C4)nc1 (stereo unspecified),-0.19% (inactive)
18,CCCNS(=O)(=O)c1ccc(CCC(=O)NCc2cccnc2)cc1,0.51% (inactive)
19,CCC(C)NC(=O)C1CCC(=O)N1Cc1ccc(C)cc1 (stereo unspecified),-3.11% (inactive)
